The text below walks through data of PubChem BioAssay (NCI).

Assay [1] in a line: NCI Yeast Anticancer Drug Screen. Data for the rad50 strain (AID 155).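 Also: 0% = growth of vehicle-only cultures of the same strain.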 Particulars: S. cerevisiae rad50 strain growth inhibition, active compounds read high. In a few lines:
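Cells are treated with compound, grown, and their growth is then scored against vehicle-only cultures of the same repair-deficient yeast strain.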

The nature of assay [2]: NCI Yeast Anticancer Drug Screen. Data for the mec2-1 strain (AID 157). Particulars: S. cerevisiae mec2-1 strain, active compounds read high. In a few lines: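 Vehicle-treated cultures served as reference for growth inhibition of compound-exposed mec2-1 yeast.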
The nature of assay [3]: NCI Yeast Anticancer Drug Screen. Data for the sgs1 mgt1 strain (AID 161).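 Also: 0% = growth of cultures given vehicle only.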 Conditions: S. cerevisiae sgs1 mgt1 strain, active compounds read high. In a few lines:
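Read-out: growth inhibition vs vehicle controls. Cells: mutant yeast strain deficient in DNA damage repair.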

Assay [4] can be described thus: NCI Yeast Anticancer Drug Screen. Data for the cln2 rad14 strain (AID 165).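 Also: 0% = growth equal to vehicle treated cultures.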 Particulars: S. cerevisiae cln2 rad14 strain, active compounds read high. The method in brief:
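Each compound was tested on cln2 rad14 yeast. Inhibition of growth was calculated against vehicle-exposed controls.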

Assay [5] in a line: NCI Yeast Anticancer Drug Screen. Data for the bub3 strain (AID 167). Particulars: S. cerevisiae bub3 mutant strain, active compounds read high. The method in brief: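 Part of a panel of yeast mutants defective in DNA damage repair or cell cycle regulation. Each strain is grown with compound, and inhibition is calculated relative to solvent-treated cultures.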
The nature of assay [6]: NCI Yeast Anticancer Drug Screen. Data for the mlh1 rad18 strain (AID 175). Particulars: S. cerevisiae mlh1 rad18 strain growth inhibition, active compounds read high. In a few lines:
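Vehicle-treated cultures served as the reference for growth inhibition in a yeast strain carrying DNA damage repair alterations exposed to each compound.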

Setting [7] is: at 5.0 µM (retest, dose inferred, filed as 0.5).
Where [8] appears, read: at 50.0 µM (retest, dose inferred, filed as 5.0).

Each structure is given as a SMILES string. The panel holds about 79,000 compounds, 15% with a hit somewhere; the sample as a whole holds those more often. A number with no mark means an inactive call. Calls of active or inactive are those of the source. Rule as the data show it: active = growth inhibition above about 70%; inactive = the rest.

With `O=C(O)c1ccc2c(Br)ccc3c2c1CC3`, the growth inhibition in assay [1] (setting [7]) was 13%; in assay [1] (setting [8]), 8%; in assay [1] (at 50.0 µM), 77.3% (active); in assay [2] (setting [7]), -13%; in assay [2] (setting [8]) it was 25%; in assay [2] (at 50.0 µM), 56.1%. In addition, the growth inhibition is -6% in assay [3] (setting [7]); 16% in assay [3] (setting [8]); 73.5% (active) in assay [3] (at 50.0 µM); -8% in assay [4] (setting [7]); -1% in assay [4] (setting [8]); 18.1% in assay [4] (at 50.0 µM). Further, the growth inhibition is -2% in assay [5] (setting [7]); 20% in assay [5] (setting [8]); 8.05% in assay [5] (at 50.0 µM); 34% in assay [6] (setting [7]); 35% in assay [6] (setting [8]); 68.6% in assay [6] (at 50.0 µM).
Consider `CC(C)[C@H](N)C(=O)NCCNC(=O)[C@@H](N)C(C)C`, for which the growth inhibition in assay [1] (setting [7]) is 90% (active); in assay [1] (setting [8]), 99% (active); in assay [1] (at 50.0 µM) it was -24.6%; in assay [2] (setting [7]), 66%; in assay [2] (setting [8]), 99% (active); in assay [2] (at 50.0 µM), -4.9%. The growth inhibition was 62% in assay [3] (setting [7]); 99% (active) in assay [3] (setting [8]); -14.2% in assay [3] (at 50.0 µM); 89% (active) in assay [4] (setting [7]); 99% (active) in assay [4] (setting [8]); 17.2% in assay [4] (at 50.0 µM). Also, the growth inhibition in assay [5] (setting [7]) is 93% (active); in assay [5] (setting [8]) it was 100% (active); in assay [5] (at 50.0 µM) it was 37.1%; in assay [6] (setting [7]), 89% (active); in assay [6] (setting [8]), 99% (active); in assay [6] (at 50.0 µM), 4.4%.
With `COc1ccc(-c2c3c(cc4cc5c(cc24)OCO5)C(=O)OC3)cc1OC`, the growth inhibition is 26% in assay [1] (setting [7]); 96% (active) in assay [1] (setting [8]); 92.5% (active) in assay [1] (at 50.0 µM); 30% in assay [2] (setting [7]); 96% (active) in assay [2] (setting [8]); 93.9% (active) in assay [2] (at 50.0 µM). The growth inhibition in assay [3] (setting [7]) was 57%; in assay [3] (setting [8]), 96% (active); in assay [3] (at 50.0 µM), 93.7% (active); in assay [4] (setting [7]), 16%; in assay [4] (setting [8]), 87% (active); in assay [4] (at 50.0 µM), 92.3% (active). Moreover, the growth inhibition in assay [5] (setting [7]) was 51%; in assay [5] (setting [8]) it was 97% (active); in assay [5] (at 50.0 µM), 92.3% (active); in assay [6] (setting [7]), 62%; in assay [6] (setting [8]), 96% (active); in assay [6] (at 50.0 µM) it was 78.8% (active).
As for `NNc1cc(C(F)(F)F)nc2ccccc12`, the growth inhibition was -133% in assay [1] (setting [7]); -80% in assay [1] (setting [8]); 35.5% in assay [1] (at 50.0 µM); -48% in assay [2] (setting [7]); -46% in assay [2] (setting [8]); 3.1% in assay [2] (at 50.0 µM). Further, the growth inhibition in assay [3] (setting [7]) was -53%; in assay [3] (setting [8]), -48%; in assay [3] (at 50.0 µM), -21.1%; in assay [4] (setting [7]), -56%; in assay [4] (setting [8]) it was -88%; in assay [4] (at 50.0 µM), 34.1%. The growth inhibition was -65% in assay [5] (setting [7]); -75% in assay [5] (setting [8]); 1.45% in assay [5] (at 50.0 µM); -108% in assay [6] (setting [7]); -95% in assay [6] (setting [8]); 64.8% in assay [6] (at 50.0 µM).
For the compound `CCOC(=O)C(=O)N1C(C)=C(C(=O)OCC)CC(C(=O)OCC)=C1C`, the growth inhibition in assay [1] (setting [7]) was 35%; in assay [1] (setting [8]) it was 44%; in assay [1] (at 50.0 µM), -24.6%; in assay [2] (setting [7]) it was 18%; in assay [2] (setting [8]) it was 19%; in assay [2] (at 50.0 µM), -26.2%. Also, the growth inhibition is 30% in assay [3] (setting [7]); 32% in assay [3] (setting [8]); -17.8% in assay [3] (at 50.0 µM); 29% in assay [4] (setting [7]); 18% in assay [4] (setting [8]); -34% in assay [4] (at 50.0 µM). Besides, the growth inhibition in assay [5] (setting [7]) was 27%; in assay [5] (setting [8]), 25%; in assay [5] (at 50.0 µM), -8.45%; in assay [6] (setting [7]), 32%; in assay [6] (setting [8]) it was 31%; in assay [6] (at 50.0 µM), -44.1%.
As for `O=S(=O)(OCC#CCOS(=O)(=O)c1ccc(Cl)c(Cl)c1)c1ccc(Cl)c(Cl)c1`, the growth inhibition is -1% in assay [1] (setting [7]); 32% in assay [1] (setting [8]); 28.8% in assay [1] (at 50.0 µM); -1% in assay [2] (setting [7]); 41% in assay [2] (setting [8]); 44% in assay [2] (at 50.0 µM). The growth inhibition was -6% in assay [3] (setting [7]); 63% in assay [3] (setting [8]); 54.7% in assay [3] (at 50.0 µM); 1% in assay [4] (setting [7]); 8% in assay [4] (setting [8]); 75.2% (active) in assay [4] (at 50.0 µM). The growth inhibition in assay [5] (setting [7]) is -4%; in assay [5] (setting [8]), 32%; in assay [5] (at 50.0 µM), 35.3%; in assay [6] (setting [7]), 7%; in assay [6] (setting [8]), 37%; in assay [6] (at 50.0 µM) it was 48.2%.
In the case of `Clc1ccc(SSN2CCOCC2)cc1`, the growth inhibition in assay [1] (setting [7]) was 7%; in assay [1] (setting [8]), 84% (active); in assay [1] (at 50.0 µM), 98.5% (active); in assay [2] (setting [7]), -2%; in assay [2] (setting [8]), 80% (active); in assay [2] (at 50.0 µM), 98.9% (active). The growth inhibition in assay [3] (setting [7]) was 1%; in assay [3] (setting [8]), 98% (active); in assay [3] (at 50.0 µM) it was 98.9% (active); in assay [4] (setting [7]), -2%; in assay [4] (setting [8]), 40%; in assay [4] (at 50.0 µM), 61.3%. In addition, the growth inhibition in assay [5] (setting [7]) was 4%; in assay [5] (setting [8]) it was 92% (active); in assay [5] (at 50.0 µM), 98.5% (active); in assay [6] (setting [7]), 0%; in assay [6] (setting [8]), 96% (active); in assay [6] (at 50.0 µM), 97.2% (active).
On to `COC(=O)c1nc(=S)[nH]c(C(=O)OC)c1C(=O)c1ccc([N+](=O)[O-])cc1`, for which the growth inhibition in assay [1] (setting [7]) was 5%; in assay [1] (setting [8]) it was 84% (active); in assay [1] (at 50.0 µM), 96.8% (active); in assay [2] (setting [7]) it was -8%; in assay [2] (setting [8]), 64%; in assay [2] (at 50.0 µM), 49.4%. In addition, the growth inhibition in assay [3] (setting [7]) is -5%; in assay [3] (setting [8]), 80% (active); in assay [3] (at 50.0 µM), 96.5% (active); in assay [4] (setting [7]), 2%; in assay [4] (setting [8]), 70% (active); in assay [4] (at 50.0 µM), 31.1%. Besides, the growth inhibition in assay [5] (setting [7]) was 5%; in assay [5] (setting [8]), 93% (active); in assay [5] (at 50.0 µM) it was 61.1%; in assay [6] (setting [7]), -2%; in assay [6] (setting [8]), 93% (active); in assay [6] (at 50.0 µM), 91% (active).
With `CCC1CN2CCc3cc(OC)c(OC)cc3C2CC1CC1c2cc(OC)c(OC)cc2CCN1C(=O)C(Cc1c[nH]c2ccccc12)NC(=O)OC(C)(C)C` (configuration not stated), the growth inhibition in assay [1] (setting [7]) is -4%; in assay [1] (setting [8]), 97% (active); in assay [1] (at 50.0 µM) it was 96.8% (active); in assay [2] (setting [7]), -6%; in assay [2] (setting [8]) it was 98% (active); in assay [2] (at 50.0 µM), 88.3% (active). Further, the growth inhibition in assay [3] (setting [7]) is -5%; in assay [3] (setting [8]), 49%; in assay [3] (at 50.0 µM), 53%; in assay [4] (setting [7]), -13%; in assay [4] (setting [8]), 98% (active); in assay [4] (at 50.0 µM) it was 93.5% (active). For the same compound, the growth inhibition is -5% in assay [5] (setting [7]); 98% (active) in assay [5] (setting [8]); 59.5% in assay [5] (at 50.0 µM); -3% in assay [6] (setting [7]); 98% (active) in assay [6] (setting [8]); 93.8% (active) in assay [6] (at 50.0 µM).
